In the library only some 12% were active in any assay of this set; here they are far more common.
PLK1 PBD block – inhibitors of human PLK1 polo-box domain binding | AID 720504 | Potency, µM, without a hit: max response, negative = inhibition, actives largely listed as inhibitors | 360,000 compounds, 2.8% hits | P53350 | Plk1 PBD binding of FITC phosphopeptide, fluorescence polarization; further: series mostly up to about 57 µM; on the % scale 0 is the no-effect control and ±100 the full control effect; nearly all actives have a fitted effect of over 65% in size
Target sequence (P53350 whole entry, looked up, the tested form may be a part): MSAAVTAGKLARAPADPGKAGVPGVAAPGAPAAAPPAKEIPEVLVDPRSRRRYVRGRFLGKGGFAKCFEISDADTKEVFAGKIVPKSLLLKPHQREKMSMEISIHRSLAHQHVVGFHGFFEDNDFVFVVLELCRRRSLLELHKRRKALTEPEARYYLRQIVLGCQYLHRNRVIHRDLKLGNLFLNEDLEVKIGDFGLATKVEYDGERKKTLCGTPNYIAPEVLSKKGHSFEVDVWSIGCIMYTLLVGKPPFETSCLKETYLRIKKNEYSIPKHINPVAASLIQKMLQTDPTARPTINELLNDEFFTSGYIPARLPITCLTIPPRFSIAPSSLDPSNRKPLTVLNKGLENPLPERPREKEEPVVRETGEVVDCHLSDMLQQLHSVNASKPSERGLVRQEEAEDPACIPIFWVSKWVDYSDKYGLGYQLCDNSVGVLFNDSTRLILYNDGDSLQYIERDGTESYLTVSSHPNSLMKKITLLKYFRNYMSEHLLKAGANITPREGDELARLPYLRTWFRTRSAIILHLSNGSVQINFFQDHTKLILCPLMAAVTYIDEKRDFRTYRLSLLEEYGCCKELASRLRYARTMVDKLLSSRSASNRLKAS
HP1b binding inh – HP1-beta chromodomain-methylated histone interaction inhibition. P83916. AID 540317. Potency, µM (titrated, usually from 114 µM), without a hit: top-dose activity change, negative = inhibition, most hits filed as inhibitors. 390,000 compounds, 0.56% hits. AlphaScreen HP1-beta / biotin-H3K9me3 peptide binding; further: nearly all actives have a fitted effect of over 70% in size
Target sequence (P83916 whole entry, looked up): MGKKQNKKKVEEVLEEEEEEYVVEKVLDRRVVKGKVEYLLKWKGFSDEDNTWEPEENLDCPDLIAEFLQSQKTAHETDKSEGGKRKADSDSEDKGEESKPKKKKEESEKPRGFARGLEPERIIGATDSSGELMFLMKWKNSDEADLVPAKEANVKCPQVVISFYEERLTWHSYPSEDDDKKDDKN
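AlphaScreen: HP1-beta (50 nM) preformed 30 min with biotin-H3(1-18)K9me3 peptide (50 nM) in PBS pH 7.4, 0.01% Tween-20. Compound added for 30 min at RT, then streptavidin donor/nickel chelate acceptor beads (10 ug/mL) for 30 min.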
G9a block – G9a (human) methyltransferase inhibition; G9a H3K9 monomethylation, AlphaScreen, 2 h; Potency, µM (doses to about 102 µM), inactives show top-dose activity, negative = inhibition, actives largely listed as inhibitors; 350,000 compounds, 8.8% hits; further: on the % scale 0 is the no-effect control and ±100 the full control effect; nearly all actives have a fitted effect of over 75% in size
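Quantitative HTS format: methyltransferase activity on a biotin-tagged H3K9 peptide is measured by AlphaScreen, using a rabbit anti-monomethyl-H3K9 antibody with streptavidin donor and anti-IgG acceptor beads. Final levels are 20 nM enzyme, 500 nM peptide, 20 uM SAM; 2 h RT.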
BAZ2B block – BAZ2B (human) inhibition; 360,000 compounds, 4.4% hits; AlphaScreen BAZ2B-H3K14Ac peptide displacement; Q9UIF8; Potency, µM (titrated, usually from 114 µM), for the others: at the highest dose activity change, negative = inhibition, actives largely listed as inhibitors; further: on the % scale 0 is the no-effect control and ±100 the full control effect; nearly all actives have a fitted effect of over 60% in size
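Inhibition is scored as reduced AlphaScreen emission. The BAZ2B/b-H3(5-23)K14Ac complex (50 nM each) in PBS pH 7.4, 0.01% Tween-20 meets compound (up to 110 uM) for 30 min at RT before bead addition.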
Sfp PPTase inh – blocks B. subtilis Sfp PPTase activity; Q9F4F7; Biochemical Sfp PPTase activity, qHTS; Potency, µM, for the others: largest response in the series, negative = inhibition, usual class: inhibitors; 310,000 compounds, 3.5% hits;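 further: the enzyme is Sfp with the accession as filed and its product quenches rhodamine fluorescence; 0% = enzyme reaction without inhibitor and -100% = no enzyme wells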
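Fluorescence-quenching assay: 15 nM Sfp-PPTase preincubated 15 min at room temperature with compound, then 5 uM rhodamine-CoA and 12.5 uM BHQ-2-labelled YbbR peptide added. Fluorescence (ex 525/em 598 nm) read at start and after 30 min; difference gives rate.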
JMJD2A Tudor inh – JMJD2A Tudor domain (human) inhibition. O75164. AlphaScreen JMJD2A-Tudor / H3K4me3 peptide binding. Potency, µM (top dose mostly 114 µM), for inactives: top-dose activity change, negative = inhibition, actives largely listed as inhibitors. 390,000 compounds, 4.4% hits; further: on the % scale 0 is the no-effect control and ±100 the full control effect; nearly all actives have a fitted effect of over 50% in size
Active calls of the source: *; ? = inconclusive; . = no result shown; [ ] = remark or other dose. The call rests on the fitted dose curve; in most records, active means well fitted curve in the direction sought with a large enough effect; inconclusive means small, poorly fitted or top-dose-only effect, or another doubt; inactive means no such curve, though single readings can be large; an effect the other way counts as inactive or inconclusive. Potency means the concentration at half of the fitted maximal effect.

SMILES | PLK1 PBD block | HP1b binding inh | G9a block | BAZ2B block | Sfp PPTase inh | JMJD2A Tudor inh
NCCCCC(NC(CCc1ccccc1)C(=O)O)C(=O)N1CCCC1C(=O)O (configuration not stated) | . | . | -45.5%[2.33 µM] | . | -7.4% | .
C[n+]1ccc(-c2ccncc2)cc1 | 2.0% | 23.6% | 15.8µM* | -3.7% | -6.3% | 39.8µM*
CC(C)CC(=O)Nc1ccc(C(=O)Cn2c(=O)oc3ccccc32)cc1 | -14.5% | 7.9% | -4.4% | ? | 5.8% | -30.3%
CC12C=CC(=O)C=C1CCC1C2=CCC2(C)C1CC[C@@H]2C(=O)CN1CCN(c2cc(N3CCCC3)nc(N3CCCC3)n2)CC1 (some centres not stated) | . | . | 12.6µM* | . | ? | .
[O]=[Cd] | . | . | 30.8%[59 µM] | . | 10.9% | .
CN(C(=O)COC(=O)c1ccc([N+](=O)[O-])cc1Cl)C1CCCCC1 | 5.0% | 7.5% | ? | ? | -3.0% | -22.6%
COc1nnc(-c2ccc(N3CCCCC3)c(NC(=O)c3ccc(Cl)cc3)c2)c2ccccc12 | . | 13.4% | ? | -7.4% | . | -7.2%
CCOP(=O)(Nc1ccc2c(c1)C(=NNC(N)=S)c1ccccc1-2)OCC | 26.7µM* | ? | . | . | . | ?
Cc1ccc(N)c(C)c1 | 1.4% | 41.3% | -4.8%[0.501 µM] | 5.5% | . | -12.4%
CCOc1ccc(NC(=O)CN(c2ccc(Cl)cc2C)S(=O)(=O)c2ccccc2)cc1 | . | 20.1% | -41.6%[59 µM] | ? | . | -11.9%
CCOC(=O)NC(O)C(Cl)(Cl)Cl (configuration not stated) | . | . | -1.3%[12.7 µM] | . | 15.3% | .
CCN(CC)c1ccc(CNc2nc3ccccc3n2C)cc1 | -1.3% | 23.9% | . | 44.7µM* | -2.1% | ?
CC(=O)OC1CC2C(C)(C)C(=O)C=C[C@]2(C)C2CC[C@]3(C)C(=CC(=O)OC3c3ccoc3)[C@]12C (some centres not stated) | . | . | -25.1%[2.33 µM] | . | -11.2% | .
O=[N+]([O-])c1ccccc1CNCCc1c[nH]c2ccccc12 | -13.9% | ? | . | 50.1µM* | -10.4% | 22.4µM*
Fc1ccc(C(OCCN2CCCC2)c2ccc(F)cc2)cc1 | -12.6% | 20.9% | 1.7%[59 µM] | 4.7% | 3.0% | -24.2%
COc1ccc(CN2CCCC(C(=O)c3ccc(Cl)cc3)C2)c(OC)c1 (configuration not stated) | 23.8µM* | -12.7% | 21.6%[0.501 µM] | -5.2% | 10.3% | ?
O=C1Nc2ccccc2/C1=C/c1nc2ccccc2c(=O)n1-c1ccc(O)cc1 | -16.4% | -21.8% | . | 39.8µM* | ? | -26.0%
COc1ccccc1C1Nc2ccccc2-n2c(-c3ccccc3)c3c(=O)n(C)c(=O)n(C)c3c21 (configuration not stated) | . | 49.9% | ? | -23.5% | . | -26.2%
c1cncc(CNCCN2CCNCC2)c1 | -3.9% | 24.9% | . | . | . | -2.1%
O=C(COc1ccc2ccccc2c1)N1CCN(C2CCN(Cc3ccccc3)CC2)CC1 | -11.9% | -2.6% | -48.4% | -4.3% | -0.1% | -24.3%
Cc1ccccc1N1C(=O)CC(=O)NC1=O | -3.9% | 33.9% | 44.7µM* | 10.7% | 56.2µM* | -11.9%
CCc1ccccc1N1C(=O)/C(=C/c2ccc(N3CCN(C)CC3)o2)C(=O)NC1=S | 85.3% | ? | ? | ? | -6.9% | 56.2µM*
CC(=O)OC1C[C@@]2(C)C(c3ccoc3)C[C@H]3O[C@@]32[C@@]2(C)C(=O)C(O)=C3C(C)(C)C(=O)C=C[C@]3(C)C12 (some centres not stated) | . | . | -42.0%[2.33 µM] | . | -3.2% | .
O=[N+]([O-])c1ccc(S(=O)(=O)N2CCn3cccc3C2c2ccccc2F)cc1 (configuration not stated) | . | 12.6% | ? | 31.6µM* | . | ?
O=C(C1CC(c2ccccc2O)=NO1)N1CCC2(CC1)OCCO2 (configuration not stated) | -0.3% | 12.5% | 50.1µM* | -7.9% | 3.0% | 14.1µM*
SMILES | PLK1 PBD block | HP1b binding inh | G9a block | BAZ2B block | Sfp PPTase inh | JMJD2A Tudor inh
CC(C)(C)C(O)C(Oc1ccc(-c2ccccc2)cc1)n1cncn1 (configuration not stated) | . | . | . | . | -16.3% | .
O=P(O)(O)C(Cl)(Cl)P(=O)(O)O | . | . | -9.5%[12.7 µM] | . | 23.7% | .
CN1CCc2nc(CO)c(CO)cc2C1 | . | . | . | . | 3.9% | .
CN[C@@H](Cc1c[nH]c2ccccc12)C(=O)O | . | . | . | . | -5.3% | .
CCc1ccccc1N1C(=O)CC(=O)NC1=O | -18.4% | 21.5% | -18.7%[59 µM] | -13.0% | -16.6% | -12.0%
COc1ccc(NC(=O)c2ccco2)cc1NC(=O)COc1cccc(C)c1C | . | ? | 13.8%[59 µM] | -0.5% | . | -17.9%
CCNC(=S)NCCC1=c2ccccc2=N/C1=C\c1c(O)n(C)c(=O)n(C)c1=O | 1.06µM* | ? | 10µM* | ? | 15.8µM* | -34.2%
Clc1ccccc1-c1cncnc1NCCc1cnc[nH]1 | . | . | 0.0%[0.501 µM] | . | 1.1% | .
O=[N+]([O-])c1cccc(CN2CCN(Cc3ccc(Br)cc3)CC2)c1 | -0.7% | ? | 3.55µM* | 20µM* | ? | 20µM*
COC(=O)c1c(NC(=O)C2CC=CCC2C(=O)O)sc2c1CCCCC2 (configuration not stated) | ? | ? | . | ? | -6.2% | -32.4%
Cc1cccc(-n2c(/C=C/c3ccc([N+](=O)[O-])o3)nc3ccccc3c2=O)c1 | 18.0% | 1.7% | ? | ? | -21.5% | -26.8%
O=c1c2ccccc2nc(/C=C/c2ccc(O)c(O)c2)n1-c1ccccc1 | 44.7% | -15.0% | 7.94µM* | ? | -15.1% | -33.6%
CC(C)(C)NCc1cccn1-c1sc2c(c1C#N)CCCC2 | 4.1% | ? | ? | 56.2µM* | 15.7% | 28.2µM*
C=CCN1C(=O)NC(=O)C(Cc2ccc(OC)c(OC)c2)C1=O (configuration not stated) | -16.5% | 19.2% | ? | 2.9% | ? | -2.1%
O=C1NC(=O)N(CCNc2ncc(C(F)(F)F)cc2Cl)C(=O)C1Cc1ccc(Cl)cc1 (configuration not stated) | -9.1% | 20.5% | 50.1µM* | -15.0% | ? | -7.7%
CCOc1c(P(=S)(N(C)C)N(C)C)c(C)nn1-c1ccccc1 | -9.3% | 38.2% | ? | 2.8% | 11.1% | 14.2%
Nc1ccccc1C(=O)O | . | . | 14.2%[59 µM] | . | 8.6% | .
NCCCP(=O)(O)CC1CCCCC1 | . | . | 40.2%[59 µM] | . | -5.0% | .
